Reference: PubChem BioAssay
Active and inactive are the calls of the source.

Assays:
[1] = binders of probe aFSTL3 on microarray, primary screen, stem cell growth factor project, biochemical, small-molecule microarray, fluorescence 635/667 (AID 1064); details: higher = more signal;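 note: measures binding of the biotinylated anti-FSTL3 antibody to printed compounds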
[2] = binders from COS7 lysate, DM2A8 probe, primary screen, torsin A project, cell lysate, small-molecule microarray, fluorescence 635/667 (AID 1065); details: higher = more signal, COS7 lysate expressing mutant human TOR1A
[3] = binders of probe aFGF2 on microarray, primary screen, stem cell growth factor project, biochemical, small-molecule microarray, fluorescence 635/667 (AID 1067); details: higher = more signal;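 note: measures binding of biotinylated aFGF2 protein to printed compounds on slides; z-score merges feature fluorescence and signal-to-noise across triplicate slides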
[4] = binders of probe aFGF10 on microarray, primary screen, stem cell growth factor project, biochemical, small-molecule microarray, fluorescence 635/667 (AID 1071); details: higher = more signal;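 note: score merges 667 nm spot intensity and signal to noise from triplicate slides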
[5] = molecular target: Neurogenic locus notch homolog protein 2 (Homo sapiens) (UniProt Q04721); assay: Notch2 binders on small-molecule microarrays, primary screen, biochemical, small-molecule microarray, 635 nm fluorescence, stem cell growth factors (AID 1073); details: Notch2 binding, higher = more signal
[6] = molecular target: Pro-neuregulin-1, membrane-bound isoform (Homo sapiens) (UniProt Q02297); assay: NRG1 binders on small-molecule microarrays, primary screen, psychiatric disease protein project, biochemical, small-molecule microarray, fluorescence 635/667 (AID 1075); details: NRG1 binding, 635 nm fluorescence, higher = more signal;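 note: score combines 667 nm spot fluorescence with signal to noise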
[7] = system: Neuregulin-1 EGF-like domain; assay: binders of neuregulin-1 EGF-like domain, primary screen, biochemical, small-molecule microarray, 635 nm fluorescence (AID 1081); details: small-molecule microarray binding, higher = more signal;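 note: binding of the protein to compounds printed on small-molecule microarray slides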
[8] = FRG1 promoter luciferase signal modulators, primary screen, FRG1 inhibition for FSHD, cell-based, C2C12 myotubes, firefly/Renilla luciferase, luminescence (AID 1084); details: higher = more signal, called active from +8 up or from −8 down
[9] = binders of probe aFST on microarray, primary screen, stem cell growth factor project, biochemical, small-molecule microarray, fluorescence 635/667 (AID 1086); details: higher = more signal;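 note: score merges 667 nm fluorescence with signal-to-noise of each printed compound spot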
[10] = binders of probe aHhip on microarray, primary screen, stem cell growth factor project, biochemical, small-molecule microarray, fluorescence 635/667 (AID 1087); details: higher = more signal;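 note: score merges spot fluorescence at 667nm with spot signal to noise ratio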
[11] = system: PRMT1 (protein arginine N-methyltransferase 1); assay: PRMT1 binders on small-molecule microarrays, primary screen, biochemical, small-molecule microarray, 635 nm fluorescence (AID 1088); details: small-molecule microarray binding, higher = more signal;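 note: binding of Prmt1 protein to compounds spotted on small-molecule microarray slides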
[12] = yeast growth modulation, basal conditions, primary screen, YJM789 clinical isolate, OD600, 24 h (AID 1089);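 note: growth of clinical yeast isolate S. cerevisiae YJM 789 seeded 1000 cells per well; test concentration not given here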; details: S. cerevisiae YJM789 growth, higher = more signal, called active from +8 up or from −8 down
[13] = fission yeast growth modulation, primary screen, strain 972, OD600, 24 h, no modulator (AID 1090);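 note: basal condition with compound alone and no growth modifier present; test concentration not given here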; details: S. pombe 972 growth, higher = more signal, called active from +8 up or from −8 down
[14] = S. cerevisiae growth modulation with rapamycin, primary screen, strain BY4716, OD600, 96 h (AID 1091); details: higher = more signal, called active from +8 up or from −8 down; note: test concentration not given here
[15] = molecular target: Torsin-1A-interacting protein 2 (Homo sapiens) (UniProt Q8NFQ8); assay: LULL1 binders on small-molecule microarray, primary screen, cell lysate, human LULL1 lysate, 635/667 nm fluorescence (AID 1092); details: hLULL1 lysate binding, 635 nm fluorescence, higher = more signal;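 note: probe is lysate of COS7 cells overexpressing human LULL1; score merges per-feature 667 nm fluorescence with signal-to-noise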
[16] = E. coli growth modulation, two-sided OD650, primary screen, E. coli filamentation project, strain DRC41, 24 h (AID 1093); details: OD650, 24 h, higher = more signal, called active from +8 up or from −8 down;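 note: MC1000 strain lacking acrAB efflux and sulA so SOS filamentation is blocked; test concentration not given here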
[17] = small-molecule microarray binders of probe aLefty2, primary screen, biochemical, biotinylated probe, 635/667 nm fluorescence (AID 1094); details: higher = more signal;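 note: score merges spot fluorescence near 667 nm with spot signal-to-noise ratio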
[18] = system: Noggin (protein binding on small-molecule microarray); assay: Noggin binders on small-molecule microarray, primary screen, biochemical, 635/667 nm fluorescence (AID 1095); details: 635 nm fluorescence, higher = more signal;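 note: score merges 667 nm feature fluorescence with signal to noise over triplicate slides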
[19] = molecular target: Neurogenic locus notch homolog protein 3 (Homo sapiens) (UniProt Q9UM47); assay: NOTCH3 binders on small-molecule microarray, primary screen, biochemical, 635/667 nm fluorescence (AID 1096); details: NOTCH3 binding, 635 nm fluorescence, higher = more signal
[20] = small-molecule microarray binders of probe aEGFR, primary screen, biochemical, biotinylated probe, 635/667 nm fluorescence (AID 1097); details: higher = more signal;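 note: probe is a biotinylated anti-EGFR antibody binding compounds printed on slides; score combines fluorescence near 667 nm and signal to noise of each spot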

Pro-neuregulin-1, membrane-bound isoform (Homo sapiens), sequence (Q02297 whole entry, looked up, the tested form may be a part, canonical isoform): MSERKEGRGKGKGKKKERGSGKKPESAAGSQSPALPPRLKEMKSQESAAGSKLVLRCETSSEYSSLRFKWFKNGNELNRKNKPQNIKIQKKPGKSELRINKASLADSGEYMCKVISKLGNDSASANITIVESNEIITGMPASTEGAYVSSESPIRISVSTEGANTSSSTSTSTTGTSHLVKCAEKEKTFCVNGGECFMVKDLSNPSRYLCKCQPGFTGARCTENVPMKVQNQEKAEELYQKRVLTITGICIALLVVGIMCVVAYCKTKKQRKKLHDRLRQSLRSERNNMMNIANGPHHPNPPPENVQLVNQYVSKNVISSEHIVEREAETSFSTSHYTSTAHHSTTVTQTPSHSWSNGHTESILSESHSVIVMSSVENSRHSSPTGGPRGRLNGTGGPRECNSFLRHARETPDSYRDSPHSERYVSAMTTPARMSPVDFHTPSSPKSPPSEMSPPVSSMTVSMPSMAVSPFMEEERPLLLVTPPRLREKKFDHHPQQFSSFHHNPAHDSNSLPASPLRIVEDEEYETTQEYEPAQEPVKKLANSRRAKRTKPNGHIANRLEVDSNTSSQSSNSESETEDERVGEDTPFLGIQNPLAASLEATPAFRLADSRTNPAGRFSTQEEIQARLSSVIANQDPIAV
Neurogenic locus notch homolog protein 2 (Homo sapiens), sequence (Q04721 whole entry, looked up, canonical isoform): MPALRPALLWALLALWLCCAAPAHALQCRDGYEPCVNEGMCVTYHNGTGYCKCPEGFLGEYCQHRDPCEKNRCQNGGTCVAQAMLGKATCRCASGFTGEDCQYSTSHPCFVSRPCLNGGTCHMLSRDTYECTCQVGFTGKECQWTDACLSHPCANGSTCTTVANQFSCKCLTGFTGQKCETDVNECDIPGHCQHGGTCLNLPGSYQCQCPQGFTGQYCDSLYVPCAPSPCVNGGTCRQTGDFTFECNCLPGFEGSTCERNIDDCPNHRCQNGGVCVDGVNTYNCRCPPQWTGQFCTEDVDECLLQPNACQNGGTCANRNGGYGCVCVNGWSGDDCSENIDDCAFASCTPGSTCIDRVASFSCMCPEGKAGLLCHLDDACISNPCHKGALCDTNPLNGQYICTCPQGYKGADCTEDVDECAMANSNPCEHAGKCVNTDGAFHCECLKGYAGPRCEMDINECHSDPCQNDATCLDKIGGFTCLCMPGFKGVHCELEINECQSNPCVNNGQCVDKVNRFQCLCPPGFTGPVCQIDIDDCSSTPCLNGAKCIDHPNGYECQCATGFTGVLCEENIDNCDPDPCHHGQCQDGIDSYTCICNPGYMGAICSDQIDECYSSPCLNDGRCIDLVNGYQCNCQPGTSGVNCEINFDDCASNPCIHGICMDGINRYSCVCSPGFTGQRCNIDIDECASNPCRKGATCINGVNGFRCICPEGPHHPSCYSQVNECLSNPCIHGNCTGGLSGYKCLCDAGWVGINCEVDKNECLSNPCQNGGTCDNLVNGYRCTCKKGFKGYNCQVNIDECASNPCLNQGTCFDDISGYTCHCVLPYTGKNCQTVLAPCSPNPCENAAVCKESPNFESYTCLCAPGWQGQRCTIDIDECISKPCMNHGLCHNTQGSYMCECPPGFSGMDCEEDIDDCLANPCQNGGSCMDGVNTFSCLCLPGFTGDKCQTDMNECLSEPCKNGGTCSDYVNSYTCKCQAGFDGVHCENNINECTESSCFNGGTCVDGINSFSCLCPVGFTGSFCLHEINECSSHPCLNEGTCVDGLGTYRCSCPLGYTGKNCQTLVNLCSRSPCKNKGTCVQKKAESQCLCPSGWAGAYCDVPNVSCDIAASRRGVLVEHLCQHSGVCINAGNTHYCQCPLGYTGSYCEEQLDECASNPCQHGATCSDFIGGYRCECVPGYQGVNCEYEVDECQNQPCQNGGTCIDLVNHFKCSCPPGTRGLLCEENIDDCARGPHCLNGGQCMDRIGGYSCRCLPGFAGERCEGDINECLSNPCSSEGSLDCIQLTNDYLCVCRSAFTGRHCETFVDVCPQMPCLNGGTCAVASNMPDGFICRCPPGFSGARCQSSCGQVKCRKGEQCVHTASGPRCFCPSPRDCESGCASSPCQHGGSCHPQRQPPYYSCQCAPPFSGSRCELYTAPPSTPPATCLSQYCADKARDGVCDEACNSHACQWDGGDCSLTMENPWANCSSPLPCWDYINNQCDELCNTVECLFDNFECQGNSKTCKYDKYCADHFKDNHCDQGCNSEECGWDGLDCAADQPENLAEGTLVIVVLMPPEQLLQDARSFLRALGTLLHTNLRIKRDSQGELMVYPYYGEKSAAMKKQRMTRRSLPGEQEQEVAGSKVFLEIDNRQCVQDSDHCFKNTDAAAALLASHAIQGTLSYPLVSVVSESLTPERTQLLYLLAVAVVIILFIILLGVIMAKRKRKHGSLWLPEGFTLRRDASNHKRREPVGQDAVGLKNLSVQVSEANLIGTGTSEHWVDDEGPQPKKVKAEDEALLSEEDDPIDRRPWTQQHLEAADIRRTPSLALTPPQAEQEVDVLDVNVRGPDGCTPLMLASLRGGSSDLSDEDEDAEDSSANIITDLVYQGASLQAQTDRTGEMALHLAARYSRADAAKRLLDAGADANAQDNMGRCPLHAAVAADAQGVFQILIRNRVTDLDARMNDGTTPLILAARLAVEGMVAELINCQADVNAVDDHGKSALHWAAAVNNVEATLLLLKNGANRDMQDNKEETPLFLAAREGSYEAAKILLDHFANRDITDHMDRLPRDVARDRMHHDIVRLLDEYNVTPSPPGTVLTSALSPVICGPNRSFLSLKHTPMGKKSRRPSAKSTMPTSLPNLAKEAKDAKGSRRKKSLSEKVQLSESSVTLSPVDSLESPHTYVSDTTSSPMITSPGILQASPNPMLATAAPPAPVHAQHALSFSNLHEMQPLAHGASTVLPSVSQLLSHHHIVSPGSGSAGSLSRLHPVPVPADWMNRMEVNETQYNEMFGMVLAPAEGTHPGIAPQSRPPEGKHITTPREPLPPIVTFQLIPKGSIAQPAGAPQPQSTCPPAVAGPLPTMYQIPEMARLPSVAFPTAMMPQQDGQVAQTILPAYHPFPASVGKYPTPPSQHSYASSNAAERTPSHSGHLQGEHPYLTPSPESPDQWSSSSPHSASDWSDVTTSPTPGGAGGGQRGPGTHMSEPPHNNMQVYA
Torsin-1A-interacting protein 2 (Homo sapiens), sequence (Q8NFQ8 whole entry, looked up): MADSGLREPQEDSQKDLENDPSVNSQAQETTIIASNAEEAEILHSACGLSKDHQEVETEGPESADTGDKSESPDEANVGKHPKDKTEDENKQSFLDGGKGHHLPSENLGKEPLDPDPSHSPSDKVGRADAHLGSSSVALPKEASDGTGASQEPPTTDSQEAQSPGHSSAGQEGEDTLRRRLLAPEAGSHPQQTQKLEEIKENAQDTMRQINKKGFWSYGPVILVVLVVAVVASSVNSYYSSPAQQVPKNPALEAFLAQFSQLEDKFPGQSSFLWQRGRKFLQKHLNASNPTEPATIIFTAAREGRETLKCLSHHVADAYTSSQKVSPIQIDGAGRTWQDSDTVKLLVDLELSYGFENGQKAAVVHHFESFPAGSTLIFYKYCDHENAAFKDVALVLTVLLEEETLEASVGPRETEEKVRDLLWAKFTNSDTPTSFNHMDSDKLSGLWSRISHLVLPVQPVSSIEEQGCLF

SMILES | composite z-score [1] | composite z-score [2] | composite z-score [3] | composite z-score [4] | composite z-score [5] | composite z-score [6] | composite z-score [7] | z-score [8] | composite z-score [9] | composite z-score [10] | composite z-score [11] | z-score [12] | z-score [13] | z-score [14] | composite z-score [15] | z-score [16] | composite z-score [17] | composite z-score [18] | composite z-score [19] | composite z-score [20]
COc1ccc(C#Cc2ccc3c(c2)[C@]2(C(=O)N3)[C@H](C(=O)O)[C@H]3C(=O)O[C@H](c4ccccc4)[C@H](c4ccccc4)N3[C@@H]2c2ccc(O)cc2)cc1 | 0.499 | 0.928 | -0.0557 | 0.221 | -0.0571 | 0.418 | 1.28 | 0.247 (inactive) | 0.105 | -0.134 | 0.789 | 1.26 (inactive) | -0.813 (inactive) | 0.0118 (inactive) | 1.98 | 0.781 (inactive) | -0.0042 | -0.654 | -0.468 | -0.0758
CCOC(=O)C[C@H]1[C@H](OC(=O)c2cc3ccccc3oc2=O)[C@@H](NC(=O)c2ccccc2)c2cc(OCCCO)ccc2N1C(=O)c1ccccc1 | -0.319 | 0.524 | -0.105 | 0.462 | 1.17 | 0.0287 | 0.819 | 1.57 (inactive) | 0.349 | -0.199 | 0.58 | 0.126 (inactive) | -1.64 (inactive) | -0.277 (inactive) | -0.098 | -0.12 (inactive) | -0.0422 | 0.992 | 0.819 | 0.223
Cc1ccc(N2C(=O)c3ccccc3[C@@H](C(=O)NCCCN(C)C)[C@@H]2c2ccc(CO)cc2)nc1 | 1.36 | -0.538 | 0.111 | -0.533 | -0.854 | 1.02 | 1.44 | 0.298 (inactive) | 0.282 | -0.757 | 0.0027 | -0.292 (inactive) | -0.636 (inactive) | -0.81 (inactive) | -0.732 | 0.213 (inactive) | 0.186 | -0.572 | -0.916 | 0.576
COc1ccc(CCNC(=O)[C@@]2(Cc3ccccc3I)c3ccccc3C(=O)N(C3CCCCC3)[C@H]2c2ccc(CO)cc2)cc1 | -0.0515 | -0.256 | -0.079 | -0.0337 | 0.281 | 0.56 | 0.897 | -4.25 (inactive) | 0.384 | -0.0645 | 1.36 | -2.01 (inactive) | -1.81 (inactive) | -0.742 (inactive) | 2.3 | -1.41 (inactive) | -0.0176 | -0.275 | 0.566 | -0.115
CO[C@H]1O[C@H](CO)[C@@H](OC(=O)Nc2ccccc2)[C@H](OC(=O)c2cc3ccccc3[nH]2)[C@H]1OC(=O)c1cc2ccccc2[nH]1 | 0.731 | 0.0889 | 0.0336 | 0.886 | 0.518 | 1.18 | 0.495 | -0.542 (inactive) | 0.219 | -0.0994 | 0.499 | -1.63 (inactive) | -0.562 (inactive) | 0.216 (inactive) | 0.87 | 0.0433 (inactive) | -0.0107 | 0.248 | 0.196 | 0.0153
CN(C)CCCCCCNC(=O)[C@@H]1C[C@@H]2C(=O)N3CCC[C@H]3C(=O)N2[C@@H]1c1cccc(OCCO)c1 | 0.117 | 2.09 | 0.1 | 1.11 | 0.623 | 0.755 | 1.48 | 3.21 (inactive) | 0.518 | -0.0296 | 1.54 | 0.108 (inactive) | -0.177 (inactive) | 1.04 (inactive) | 1.66 | -0.395 (inactive) | -0.0664 | 1.54 | 1.06 | 0.193
C=C[C@@H](CO)N(Cc1ccc(OC)cc1)S(=O)(=O)c1ccc(Br)cc1 | -0.142 | 0.368 | -0.13 | 0.332 | -0.185 | 0.0749 | 0.996 | -4.18 (inactive) | -0.446 | -0.134 | -0.043 | -3.19 (inactive) | -6.8 (inactive) | -1.92 (inactive) | 0.268 | 2.31 (inactive) | 0.0711 | -0.193 | -0.731 | -0.0967
COc1cc(OC)c(C(O)C2C=CC3C(=O)N(Cc4ccccc4)C(=O)C3N2n2cnnc2)cc1Br (stereo not given) | -0.245 | 2.19 | -0.0131 | 0.919 | 0.36 | 1.32 | 1.12 | 0.569 (inactive) | 1.35 | -0.0645 | 1.11 | -1.92 (inactive) | -1.73 (inactive) | 0.027 (inactive) | 2.89 | -1.21 (inactive) | 0.0208 | 0.404 | 1.07 | -0.0343
COC(=O)C1=CC(CCCO)=CC(c2cccs2)N(Cc2cccc(OC(F)(F)F)c2)C=C1C(=O)OC (stereo not given) | -0.55 | 0.203 | 0.11 | 0.583 | 1.51 | 1.93 | 1.2 | 0.0099 (inactive) | 1.5 | 0.0053 | 1.57 | -1.07 (inactive) | -1.2 (inactive) | -1.45 (inactive) | 3.28 | 0.313 (inactive) | 0.0922 | 0.143 | 1.04 | 0.679
COc1cccc(C)c1NC(=O)O[C@H]1[C@H](OC(=O)Nc2ccc3c(c2)OCO3)[C@@H](OC(=O)Nc2ccc3c(c2)OCO3)[C@@H](OC)O[C@@H]1CO | -0.0021 | 0.893 | 0.121 | 1.07 | 1.65 | -0.0548 | 1.07 | 6.28 (inactive) | 1.17 | 0.0243 | 1.54 | 1.94 (inactive) | 2.2 (inactive) | 8.01 (active) | 3.58 | 1.23 (inactive) | 0.218 | 1.4 | 1.04 | -0.0031
